Source: PubChem BioAssay AID1159580 (chemical genetic matrix, 2015)
The whole screen tested about 5,500 compounds, of which about 2,000 (36%) were called active. Inconclusive results (about 18%) are left out. Some of the results follow. A number with no mark means an inactive call. No stated cut-off is given here; in the data, active means normalized growth mostly below about 0.91 (no sharp cut-off); inconclusive means no clear call, values can overlap the other calls; inactive means mostly above about 0.92.

Test: chemical genetic growth profiling, strain panel (AID 1159580);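 further: tested at 20 µM; growth read once vehicle control cultures reached saturation at 30 °C; 1 = growth at the plate median or of vehicle wells; lower values mean less growth of the strain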
Details: growth OD
[1] = S. cerevisiae deletion strains, locus YAR019C, strain CDC15, hits give low values
[2] = S. cerevisiae deletion strains, locus YBL105C, strain PKC1, hits give low values
[3] = S. cerevisiae deletion strains, locus YBR135W, strain CKS1, hits give low values
[4] = S. cerevisiae deletion strains, locus YBR136W, strain MEC1, hits give low values
[5] = S. cerevisiae deletion strains, locus YBR160W, strain CDC28, hits give low values
[6] = S. cerevisiae deletion strains, locus YDL017W, strain CDC7, hits give low values
[7] = S. cerevisiae deletion strains, locus YDL028C, strain MPS1, hits give low values
[8] = S. cerevisiae deletion strains, locus YDL101C, strain DUN1, hits give low values
[9] = S. cerevisiae deletion strains, locus YDL108W, strain KIN28, hits give low values
[10] = S. cerevisiae deletion strains, locus YDL132W, strain cdc53, hits give low values
[11] = S. cerevisiae deletion strains, locus YDL214C, strain PRR2, hits give low values
[12] = S. cerevisiae deletion strains, locus YDR052C, strain DBF4, hits give low values
[13] = S. cerevisiae deletion strains, locus YDR054C, strain cdc34, hits give low values
[14] = S. cerevisiae deletion strains, locus YDR226W, strain ADK1, hits give low values
[15] = S. cerevisiae deletion strains, locus YDR477W, strain SNF1, hits give low values
[16] = S. cerevisiae deletion strains, locus YER123W, strain YCK3, hits give low values
[17] = S. cerevisiae deletion strains, locus YER133W, strain GLC7, hits give low values
[18] = S. cerevisiae deletion strains, locus YFL009W, strain cdc4, hits give low values
[19] = S. cerevisiae deletion strains, locus YFL029C, strain CAK1, hits give low values
[20] = S. cerevisiae deletion strains, locus YFR003C, strain YPI1, hits give low values
[21] = S. cerevisiae deletion strains, locus YFR019W, strain FAB1, hits give low values
[22] = S. cerevisiae deletion strains, locus YFR028C, strain CDC14, hits give low values
[23] = S. cerevisiae deletion strains, locus YGR040W, strain KSS1, hits give low values
[24] = S. cerevisiae deletion strains, locus YGR052W, strain FMP48, hits give low values
[25] = S. cerevisiae deletion strains, locus YGR092W, strain DBF2, hits give low values
[26] = S. cerevisiae deletion strains, locus YHR030C, strain SLT2, hits give low values
[27] = S. cerevisiae deletion strains, locus YHR079C, strain IRE1, hits give low values
[28] = S. cerevisiae deletion strains, locus YHR082C, strain KSP1, hits give low values
[29] = S. cerevisiae deletion strains, locus YHR205W, strain SCH9, hits give low values
[30] = S. cerevisiae deletion strains, locus YIL147C, strain SLN1, hits give low values
[31] = S. cerevisiae deletion strains, locus YJL095W, strain BCK1, hits give low values
[32] = S. cerevisiae deletion strains, locus YJL128C, strain PBS2, hits give low values
[33] = S. cerevisiae deletion strains, locus YJL157C, strain FAR1, hits give low values
[34] = S. cerevisiae deletion strains, locus YJR016C, strain ILV3, hits give low values
[35] = S. cerevisiae deletion strains, locus YJR066W, strain TOR1 (second series), hits give low values
[36] = S. cerevisiae deletion strains, locus YJR066W, strain TOR1, hits give low values
[37] = S. cerevisiae deletion strains, locus YKL048C, strain ELM1, hits give low values
[38] = S. cerevisiae deletion strains, locus YKL067W, strain YNK1, hits give low values
[39] = S. cerevisiae deletion strains, locus YKL101W, strain HSL1, hits give low values
[40] = S. cerevisiae deletion strains, locus YKL193C, strain SDS22, hits give low values
[41] = S. cerevisiae deletion strains, locus YKL203C, strain TOR2, hits give low values
[42] = S. cerevisiae deletion strains, locus YLR113W, strain HOG1, hits give low values
[43] = S. cerevisiae deletion strains, locus YLR133W, strain CKI1, hits give low values
[44] = S. cerevisiae deletion strains, locus YLR403W, strain SFP1, hits give low values
[45] = S. cerevisiae deletion strains, locus YML070W, strain DAK1, hits give low values
[46] = S. cerevisiae deletion strains, locus YMR001C, strain CDC5, hits give low values
[47] = S. cerevisiae deletion strains, locus YMR205C, strain PFK2 (second series), hits give low values
[48] = S. cerevisiae deletion strains, locus YMR277W, strain FCP1, hits give low values
[49] = S. cerevisiae deletion strains, locus YNL006W, strain LST8, hits give low values
[50] = S. cerevisiae deletion strains, locus YNL020C, strain ARK1, hits give low values
[51] = S. cerevisiae deletion strains, locus YNL161W, strain CBK1, hits give low values
[52] = S. cerevisiae deletion strains, locus YNL183C, strain NPR1, hits give low values
[53] = S. cerevisiae deletion strains, locus YNL207W, strain RIO2, hits give low values
[54] = S. cerevisiae deletion strains, locus YNL222W, strain SSU72, hits give low values
[55] = S. cerevisiae deletion strains, locus YNL307C, strain MCK1 (second series), hits give low values
[56] = S. cerevisiae deletion strains, locus YOL078W, strain AVO1, hits give low values
[57] = S. cerevisiae deletion strains, locus YOL136C, strain PFK27, hits give low values
[58] = S. cerevisiae deletion strains, locus YOR061W, strain CKA2, hits give low values
[59] = S. cerevisiae deletion strains, locus YOR119C, strain RIO1, hits give low values
[60] = S. cerevisiae deletion strains, locus YOR231W, strain MKK1, hits give low values
[61] = S. cerevisiae deletion strains, locus YOR329C, strain SCD5, hits give low values
[62] = S. cerevisiae deletion strains, locus YPL031C, strain PHO85, hits give low values
[63] = S. cerevisiae deletion strains, locus YPL153C, strain RAD53, hits give low values
[64] = S. cerevisiae deletion strains, locus YPL204W, strain HRR25, hits give low values
[65] = S. cerevisiae deletion strains, locus YPL209C, strain IPL1, hits give low values
[66] = S. cerevisiae deletion strains, locus YPL256C, strain CLN2, hits give low values
[67] = S. cerevisiae deletion strains, locus YPR025C, strain CCL1, hits give low values
[68] = S. cerevisiae deletion strains, locus YPR106W, strain ISR1, hits give low values
[69] = S. cerevisiae deletion strains, locus YPR111W, strain DBF20, hits give low values
[70] = S. cerevisiae deletion strains, strain NNK1, hits give low values
[71] = S. cerevisiae deletion strains, strain TSCII, hits give low values

O=[N+]([O-])c1ccc2oc(C(O)c3ccc(-c4ccccc4)cc3)cc2c1 (stereo not drawn)
normalized growth [1]: 0.989
normalized growth [2]: 0.976
normalized growth [3]: 0.978
normalized growth [4]: 0.975
normalized growth [5]: 0.985
normalized growth [6]: 0.979
normalized growth [7]: 0.987
normalized growth [8]: 0.975
normalized growth [9]: 0.969
normalized growth [10]: 0.996
normalized growth [11]: 0.84
normalized growth [12]: 0.982
normalized growth [13]: 0.995
normalized growth [14]: 0.999
normalized growth [15]: 0.849
normalized growth [16]: 0.805
normalized growth [17]: 0.863
normalized growth [18]: 1
normalized growth [19]: 0.976
normalized growth [20]: 0.984
normalized growth [21]: 0.904
normalized growth [22]: 0.997
normalized growth [23]: 0.859
normalized growth [24]: 0.926
normalized growth [25]: 0.802
normalized growth [26]: 0.786 (active)
normalized growth [27]: 0.896
normalized growth [28]: 0.86
normalized growth [29]: 0.967
normalized growth [30]: 0.968
normalized growth [31]: 0.905
normalized growth [32]: 1.05
normalized growth [33]: 0.822
normalized growth [34]: 0.977
normalized growth [35]: 0.751
normalized growth [36]: 0.829
normalized growth [37]: 0.979
normalized growth [38]: 0.872
normalized growth [39]: 0.982
normalized growth [40]: 0.98
normalized growth [41]: 0.924
normalized growth [42]: 0.882
normalized growth [43]: 0.877
normalized growth [44]: 0.902
normalized growth [45]: 0.835
normalized growth [46]: 0.982
normalized growth [47]: 0.882
normalized growth [48]: 0.994
normalized growth [49]: 0.987
normalized growth [50]: 0.854
normalized growth [51]: 0.984
normalized growth [52]: 0.919
normalized growth [53]: 0.979
normalized growth [54]: 0.976
normalized growth [55]: 0.936
normalized growth [56]: 0.993
normalized growth [57]: 0.849
normalized growth [58]: 0.75
normalized growth [59]: 0.904
normalized growth [60]: 0.892
normalized growth [61]: 0.985
normalized growth [62]: 0.848
normalized growth [63]: 0.821
normalized growth [64]: 0.88
normalized growth [65]: 0.977
normalized growth [66]: 0.96
normalized growth [67]: 0.985
normalized growth [68]: 1
normalized growth [69]: 1.03
normalized growth [70]: 0.997
normalized growth [71]: 0.987

O=[N+]([O-])c1ccc2oc(C(O)c3cccc(Cl)c3)cc2c1 (stereo not drawn)
normalized growth [1]: 0.947
normalized growth [2]: 0.948
normalized growth [3]: 0.943
normalized growth [4]: 0.957
normalized growth [5]: 0.947
normalized growth [6]: 0.949
normalized growth [7]: 0.954
normalized growth [8]: 0.937
normalized growth [9]: 0.949
normalized growth [10]: 0.936
normalized growth [11]: 0.942
normalized growth [12]: 0.953
normalized growth [13]: 0.951
normalized growth [14]: 0.952
normalized growth [15]: 0.957
normalized growth [16]: 0.94
normalized growth [17]: 0.96
normalized growth [18]: 0.945
normalized growth [19]: 0.946
normalized growth [20]: 0.948
normalized growth [21]: 0.931
normalized growth [22]: 0.949
normalized growth [23]: 0.964
normalized growth [24]: 1.05
normalized growth [25]: 0.907
normalized growth [26]: 1.08
normalized growth [27]: 1.02
normalized growth [28]: 1.06
normalized growth [29]: 0.931
normalized growth [30]: 0.96
normalized growth [31]: 1.04
normalized growth [32]: 0.91
normalized growth [33]: 0.932
normalized growth [34]: 0.954
normalized growth [35]: 0.93
normalized growth [36]: 1.09
normalized growth [37]: 0.93
normalized growth [38]: 0.942
normalized growth [39]: 0.934
normalized growth [40]: 0.946
normalized growth [41]: 1.03
normalized growth [42]: 0.893
normalized growth [43]: 0.935
normalized growth [44]: 0.939
normalized growth [45]: 0.94
normalized growth [46]: 0.945
normalized growth [47]: 0.944
normalized growth [48]: 0.952
normalized growth [49]: 0.954
normalized growth [50]: 0.929
normalized growth [51]: 0.956
normalized growth [52]: 1.04
normalized growth [53]: 0.944
normalized growth [54]: 0.947
normalized growth [55]: 0.925
normalized growth [56]: 0.946
normalized growth [57]: 0.95
normalized growth [58]: 0.922
normalized growth [59]: 0.992
normalized growth [60]: 1.01
normalized growth [61]: 0.948
normalized growth [62]: 0.953
normalized growth [63]: 0.955
normalized growth [64]: 0.954
normalized growth [65]: 0.946
normalized growth [66]: 0.996
normalized growth [67]: 0.953
normalized growth [68]: 0.961
normalized growth [69]: 0.948
normalized growth [70]: 0.934
normalized growth [71]: 0.944

O=C(c1ccc(-c2ccccc2)cc1)c1cc2cc([N+](=O)[O-])ccc2o1
normalized growth (S. cerevisiae deletion strains, locus YAL013W, strain DEP1, hits give low values): 1
normalized growth (S. cerevisiae deletion strains, locus YBR229C, strain ROT2, hits give low values): 0.993
normalized growth [8]: 1.02
normalized growth (S. cerevisiae deletion strains, locus YDR150W, strain NUM1, hits give low values): 0.99
normalized growth (S. cerevisiae deletion strains, locus YEL061C, strain CIN8, hits give low values): 1.01
normalized growth (S. cerevisiae deletion strains, locus YGR078C, strain PAC10, hits give low values): 1.01
normalized growth [26]: 1.01
normalized growth (S. cerevisiae deletion strains, locus YHR087W, strain rtc3, hits give low values): 1.01
normalized growth (S. cerevisiae deletion strains, locus YJR043C, strain POL32, hits give low values): 0.997
normalized growth (S. cerevisiae deletion strains, locus YJR075W, strain HOC1, hits give low values): 1.03
normalized growth (S. cerevisiae deletion strains, locus YKL190W, strain CNB1, hits give low values): 0.993
normalized growth (S. cerevisiae deletion strains, locus YLR039C, strain RIC1, hits give low values): 0.986
normalized growth (S. cerevisiae deletion strains, locus YLR058C, strain SHM2 (second series), hits give low values): 0.993
normalized growth (S. cerevisiae deletion strains, locus YLR085C, strain ARP6, hits give low values): 1
normalized growth (S. cerevisiae deletion strains, locus YLR262C, strain YPT6, hits give low values): 0.981
normalized growth (S. cerevisiae deletion strains, locus YML094W, strain GIM5, hits give low values): 1.07
normalized growth (S. cerevisiae deletion strains, locus YMR219W, strain ESC1, hits give low values): 1
normalized growth (S. cerevisiae deletion strains, locus YMR263W, strain SAP30, hits give low values): 1.04
normalized growth (S. cerevisiae deletion strains, locus YNL153C, strain GIM3, hits give low values): 1.01
normalized growth (S. cerevisiae deletion strains, locus YNL298W, strain CLA4 (second series), hits give low values): 0.996
normalized growth (S. cerevisiae deletion strains, locus YNL322C, strain KRE1, hits give low values): 1.01
normalized growth (S. cerevisiae deletion strains, locus YNR030W, strain Alg12, hits give low values): 1
normalized growth (S. cerevisiae deletion strains, locus YPL055C, strain LGE1, hits give low values): 1.01
normalized growth (S. cerevisiae deletion strains, locus YPL241C, strain CIN2, hits give low values): 1.07
normalized growth (S. cerevisiae deletion strains, locus YPR135W, strain CTF4, hits give low values): 1.12
normalized growth (S. cerevisiae strains, strain wild type, hits give low values): 0.987
